Measurements: the supplement of paper PMC8975748
Where a name gives a salt, the structure may show the parent alone.

system: Saccharomyces cerevisiae BY4741 SeMeCo community; assay: z-score of subpopulation abundance vs DMSO median, subpopulation auxotrophic for HL; higher = larger share of this subpopulation than in DMSO controls; details: 10 µM; 24 h; SM minimal medium; subpopulation (auxotrophy): HL
Method in brief: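 Automated confocal microscopy of paraformaldehyde-fixed cells was used to follow a Saccharomyces cerevisiae BY4741 community carrying four plasmids, each restoring one auxotrophy and encoding a distinct fluorescent protein. The community was pre-grown overnight to OD600 1.0, diluted to 0.3, and added at 70 µl to 384-well plates acoustically predosed with library drugs (10 µM final) for 24 h of growth in minimal SM medium. Single-auxotroph fluorescent strains set thresholds and autofluorescence correction, and each subpopulation's abundance was scored as a z-score against the vehicle-well median.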

SMILES | z-score of subpopulation abundance
C=C[C@]1(C)C[C@@H](OC(=O)CSC(C)(C)CNC(=O)[C@H](N)C(C)C)[C@]2(C)[C@H](C)CC[C@]3(CCC(=O)[C@H]32)[C@@H](C)[C@@H]1O [Valnemulin HCl] | 0.85
C[N+]1(C)CCC(=C(c2ccccc2)c2ccccc2)CC1 [Diphemanil Methylsulfate] | -0.17
CC[C@H]1OC(=O)[C@H](C)[C@@H](O[C@H]2C[C@@](C)(OC)[C@@H](O)[C@H](C)O2)[C@H](C)[C@@H](O[C@@H]2O[C@H](C)C[C@H](N(C)C)[C@H]2O)[C@](C)(O)C[C@@H](C)/C(=N\OCOCCOC)[C@H](C)[C@@H](O)[C@]1(C)O [Roxithromycin] | 0.42
NCc1ccccc1CC(=O)N[C@@H]1C(=O)N2C(C(=O)O)=C(CSc3nnnn3CC(=O)O)CS[C@H]12 [Ceforanide] | 2.92
C#C[C@]1(O)CC[C@H]2[C@@H]3CCC4=Cc5oncc5C[C@]4(C)[C@H]3CC[C@@]21C [Danazol] | -0.13
Cc1c(OCC(F)(F)F)ccnc1C[S+]([O-])c1nc2ccccc2[nH]1 (centres undefined) [Lansoprazole] | 2.01
CC(C(O)c1ccc(O)cc1)N1CCC(Cc2ccccc2)CC1 (centres undefined) [Ifenprodil Tartrate] | -1.19
Cc1ncc([N+](=O)[O-])n1C [Dimetridazole] | -0.32
CC(=O)OCC[N+](C)(C)C [Acetylcholine iodide] | -0.89
CC(=O)N1CCN(c2ccc(OCC3COC(Cn4ccnc4)(c4ccc(Cl)cc4Cl)O3)cc2)CC1 (centres undefined) [Ketoconazole] | -0.6
CN1C2CCCC1CC(NC(=O)c1nn(C)c3ccccc13)C2 (centres undefined) [Granisetron HCl] | 0.42
NC(=O)OCC(COC(N)=O)c1ccccc1 [Felbamate] | -0.42
CCCN(CCC)CCc1cccc2c1CC(=O)N2 [Ropinirole HCl] | 0.65
CC(=O)NO [Acetohydroxamic acid] | 0.57
CCN(CC)CC#CCOC(=O)C(O)(c1ccccc1)C1CCCCC1 (centres undefined) [Oxybutynin chloride] | -0.93
O=C1CC2(CCCC2)CC(=O)N1CCCCN1CCN(c2ncccn2)CC1 [Buspirone HCl] | 0
Cc1ccc(-c2cc(C(F)(F)F)nn2-c2ccc(S(N)(=O)=O)cc2)cc1 [Celecoxib] | -0.61

SMILES | z-score of subpopulation abundance
Cc1cccc(N(C)C(=S)Oc2ccc3ccccc3c2)c1 [Tolnaftate] | -0.75
CC(C)Cc1ccc(C(C)C(=O)O)cc1 (centres undefined) [Ibuprofen Lysine] | -0.13
O=C(Nc1cc(Cl)cc(Cl)c1O)c1c(O)c(Cl)cc(Cl)c1Cl [Oxyclozanide] | 1.03
CN1CCN(CC(=O)N2c3ccccc3C(=O)Nc3cccnc32)CC1 [Pirenzepine dihydrochloride] | -0.63
O=C(O)CCc1nc(-c2ccccc2)c(-c2ccccc2)o1 [Oxaprozin] | -0.56
CC[C@H]1OC(=O)[C@H](C)[C@@H](O[C@H]2C[C@@](C)(OC)[C@@H](O)[C@H](C)O2)[C@H](C)[C@@H](O[C@@H]2O[C@H](C)C[C@H](N(C)C)[C@H]2O)[C@](C)(O)C[C@@H](C)C(=O)[C@H](C)[C@H]2OC(=O)O[C@@]21C [Erythromycin Cyclocarbonate] | 1.2
CN1CCC(=C2c3ccccc3C=Cc3ccccc32)CC1 [Cyproheptadine hydrochloride] | -0.02
CCOc1cc(N)c(Cl)cc1C(=O)NCC1CN(Cc2ccc(F)cc2)CCO1 (centres undefined) [Mosapride] | -0.5
C/C(=C\C(=O)OCCCCCCCCC(=O)O)C[C@@H]1OC[C@H](C[C@@H]2O[C@H]2[C@@H](C)[C@H](C)O)[C@@H](O)[C@H]1O [Mupirocin calcium] | -0.37
Cc1cc(C)nc(NS(=O)(=O)c2ccc(N)cc2)n1 [Sulfamethazine Sodium Salt] | -0.24
CCN(CC)CCNC(=O)c1cc(Cl)c(N)cc1OC [Metoclopramide] | -0.39
CC1=C(C(=O)OCCN(Cc2ccccc2)c2ccccc2)C(c2cccc([N+](=O)[O-])c2)C(P2(=O)OCC(C)(C)CO2)=C(C)N1 (centres undefined) [Efonidipine] | 0.79
CS(=O)(=O)c1ccc([C@@H](O)[C@@H](CF)NC(=O)C(Cl)Cl)cc1 [Florfenicol] | -0.56
COC(=O)C1=C(C)NC(C)=C(C(=O)OC(C)(C)CN(C)CCC(c2ccccc2)c2ccccc2)C1c1cccc([N+](=O)[O-])c1 (centres undefined) [Lercanidipine hydrochloride] | 1.84
O=c1[nH]c2ccccc2n1CCN1CCN(c2cccc(C(F)(F)F)c2)CC1 [Flibanserin] | -0.75
CC1(C)S[C@@H]2[C@H](NC(=O)[C@H](NC(=O)N3CCNC3=O)c3ccccc3)C(=O)N2[C@H]1C(=O)O [Azlocillin sodium salt] | 0.33
CCN(CC)CCOC(=O)c1ccc(N)cc1Cl [Chloroprocaine HCl] | -0.09
